PubChem BioAssay

Legend:
PEG-3 [1] = target: PEG-3 (UniProt Q6IN02); assay: Peg3 promoter luciferase inhibitors, potency, dose response, cell-based, HeLa, CREF/GAPDH counter-screen panel (AID 624167); settings: CREF/GAPDH counter-screens; HeLa PEG-Prom luciferase reporter, overnight, run 1, dose range 1, at 100 µM (top of the series) unless noted
PEG-3 [2] = target: PEG-3 (UniProt Q6IN02); assay: as above; settings: CREF/GAPDH counter-screens; HeLa PEG-Prom luciferase reporter, overnight, run 2, dose range 1, at 100 µM (top of the series) unless noted
Rat fibroblasts (CREF) [3] = assay: as above; settings: CREF/GAPDH counter-screens; run 1, dose range 1, at 100 µM (top of the series)
Rat fibroblasts (CREF) [4] = assay: as above; settings: CREF/GAPDH counter-screens; run 2, dose range 1, at 100 µM (top of the series)
[5] = target: Tumor necrosis factor receptor superfamily member 10B (Homo sapiens) (UniProt O14763); assay: caspase-8 TRAIL sensitization, hit retest, confirmation, cell-based, NB7+caspase-8, with/without TRAIL, luminescence panel (AID 651596); settings: NB7 neuroblastoma + caspase-8, TRAIL sensitization, luminescence viability, with TRAIL, mean of runs, at 10 µM, stronger effect = higher value
[6] = as above; settings: NB7 neuroblastoma + caspase-8, without TRAIL, luminescence viability, without TRAIL, mean of runs, at 10 µM

Chain of PEG-3 (Q6IN02 whole entry, looked up): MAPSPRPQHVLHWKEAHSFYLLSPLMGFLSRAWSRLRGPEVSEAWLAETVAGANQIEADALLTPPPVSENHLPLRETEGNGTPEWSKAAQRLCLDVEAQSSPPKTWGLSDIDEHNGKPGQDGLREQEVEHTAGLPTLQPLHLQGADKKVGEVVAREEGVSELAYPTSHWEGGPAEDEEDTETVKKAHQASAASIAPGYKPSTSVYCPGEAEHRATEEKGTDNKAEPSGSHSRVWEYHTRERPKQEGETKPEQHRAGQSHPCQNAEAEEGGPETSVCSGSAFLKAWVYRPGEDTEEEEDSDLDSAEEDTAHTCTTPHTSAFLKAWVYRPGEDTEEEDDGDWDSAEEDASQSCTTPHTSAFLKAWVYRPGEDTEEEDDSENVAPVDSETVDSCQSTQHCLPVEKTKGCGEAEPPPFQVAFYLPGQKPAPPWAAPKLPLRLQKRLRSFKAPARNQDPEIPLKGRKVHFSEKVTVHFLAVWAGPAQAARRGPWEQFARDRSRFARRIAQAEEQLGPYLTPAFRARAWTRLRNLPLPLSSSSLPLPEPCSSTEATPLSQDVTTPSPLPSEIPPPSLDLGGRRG
Chain of Tumor necrosis factor receptor superfamily member 10B (Homo sapiens) (O14763 whole entry, looked up): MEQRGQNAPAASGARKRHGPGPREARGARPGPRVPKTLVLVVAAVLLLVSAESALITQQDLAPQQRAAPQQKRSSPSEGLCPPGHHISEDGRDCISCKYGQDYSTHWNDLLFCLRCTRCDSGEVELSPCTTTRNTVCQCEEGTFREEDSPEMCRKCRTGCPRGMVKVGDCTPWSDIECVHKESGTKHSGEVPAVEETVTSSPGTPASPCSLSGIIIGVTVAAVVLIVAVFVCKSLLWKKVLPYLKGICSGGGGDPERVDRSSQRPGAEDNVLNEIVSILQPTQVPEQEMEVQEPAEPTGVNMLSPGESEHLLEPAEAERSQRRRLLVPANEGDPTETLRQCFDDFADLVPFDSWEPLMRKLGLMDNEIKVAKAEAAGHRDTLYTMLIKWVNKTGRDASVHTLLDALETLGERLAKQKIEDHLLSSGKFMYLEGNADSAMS

| SMILES | inhibition (PEG-3 [1]) [%] | inhibition (PEG-3 [2]) | inhibition (Rat fibroblasts (CREF) [3]) [%] | inhibition (Rat fibroblasts (CREF) [4]) [%] | activity [5] [%] | activity [6] [%] |
| --- | --- | --- | --- | --- | --- | --- |
| CN(C)CC1CCC/C(=C\c2ccc(OC(=O)c3ccc(Cl)cc3)cc2)C1=O (centres undefined) | 97.7 | 99% | 51.4 | -21.7 |  |  |
| Cc1cc(S(=O)(=O)c2ccc(Cl)cc2)nc(S(=O)(=O)c2ccc(Cl)cc2)c1C#N | 99.1 | 101% | 98.2 | 98.8 |  |  |
| CC(C)CC(=NNC(=O)c1ccncc1)c1cc(Cl)ccc1O | 76.9 | 93.6% [run 2, dose range 1, at 50 µM] | 73.9 | 81.7 |  |  |
| CCCC(=O)NC(c1ccc(C(C)C)cc1)c1ccc2cccnc2c1O (centres undefined) | 95.6 | 82.8% | 17.4 | 7.77 |  |  |
| COc1cc(OC)c2cc(C(=O)N/N=C/c3ccccc3O)[nH]c2c1 | 95.8 | 95.1% | 67.5 | 65.2 |  |  |
| COc1ccccc1C(=O)Nc1nc2ccccc2[nH]1 | 99.2 | 102% | 100 | 99.5 |  |  |
| Oc1c(Br)cc(Br)c2cccnc12 | 81.8 | 71% | 88.2 | 94.5 |  |  |
| O=[N+]([O-])c1ccc(-c2ccc(/C=N/Nc3nc(NCc4ccccc4)nc(N4CCOCC4)n3)o2)cc1 | 99.5 | 91.5% | 97.5 | 96.9 |  |  |
| Cc1cc(C)c2c(N)c(C(=O)Nc3ncc(C)s3)sc2n1 | 90.9 | 98.2% | 99.2 | 98.9 |  |  |
| Cc1ccc(NC(=S)NC(=O)c2ccc(F)cc2)cc1S(=O)(=O)Nc1ccccc1Cl | 70.7 | 36.1% | -12 | 91.7 |  |  |
| CCOc1cccc(/C=N/NC(=S)Nc2cc(S(=O)(=O)N3CCOCC3)ccc2N2CCOCC2)c1O | 70.7 | 50.5% | 26.2 | 48.3 |  |  |
| CN(C(=O)COC(=O)/C=C/c1cccc([N+](=O)[O-])c1)C1CCS(=O)(=O)C1 (centres undefined) | 47.5 | 44.7% | 6.76 | 36.6 |  |  |
| COc1cc(NS(C)(=O)=O)ccc1Nc1c2ccccc2nc2ccccc12 | 102 | 99.2% | 86.1 | 95.2 |  |  |
| CC(=O)NC(c1ccc(Cl)cc1Cl)c1ccc2cccnc2c1O (centres undefined) | 96.5 | 96.7% | -0.0688 | 0.461 |  |  |
| CC(C)CC1C(=O)N(Cc2cn(Cc3ccco3)nn2)CCS(=O)(=O)N1Cc1ccc(-c2ccc(F)cc2)cc1 (centres undefined) | 39 | 30.4% | 96.8 | 100 |  |  |
| O=[N+]([O-])c1nn(-c2ccc3c(c2)OCCO3)n(O)c1=Nc1ccc(Cl)cc1 | 48.4 | 73.7% | 13.6 | 8.03 |  |  |
| Cc1nc(C)c(C(=O)N/N=C/c2cc(Br)ccc2O)s1 | 101 | 101% | 52.7 | 46.2 |  |  |
| Cc1cccc(OCC(=O)NCC(=O)N/N=C/c2cc(Br)cc(Br)c2O)c1 | 75 | 86.2% | 65.6 | 74.7 |  |  |
| Cc1ccc(C(=O)Nc2nc3ccccc3[nH]2)cc1 | 89.8 | 88.1% | 99.2 | 98.7 |  |  |

| SMILES | inhibition (PEG-3 [1]) [%] | inhibition (PEG-3 [2]) | inhibition (Rat fibroblasts (CREF) [3]) [%] | inhibition (Rat fibroblasts (CREF) [4]) [%] | activity [5] [%] | activity [6] [%] |
| --- | --- | --- | --- | --- | --- | --- |
| CCc1ccc(/C=C2\SC(=S)N(CCCC(=O)Nc3ccccn3)C2=O)cc1 | 92.7 | 81% | -3.09 | 94.6 |  |  |
| O=C1C=CC(=O)N1c1ccc(-c2nc3ccccc3o2)cc1 | 99.3 | 101% | 101 | 100 |  |  |
| COC(=O)C1C=CC(OC2OC(COC(C)=O)C(OC(C)=O)C(OC(C)=O)C2OC(C)=O)n2c(=O)n(-c3ccccc3)c(=O)n21 (centres undefined) | 99.8 | 98.3% | 98.1 | 99.1 |  |  |
| CC1CCN(c2ccc(-c3cccs3)nn2)CC1 | 90.2 | 97.2% | 96.1 | 96.2 |  |  |
| COc1cc(C(=O)N/N=C(\c2ccccc2)c2ccccn2)cc(OC)c1OC | 72.6 | 74.9% | 72.1 | 63.3 |  |  |
| Cc1ccc2nc(C)cc(Nc3ccc([N+](=O)[O-])cc3)c2c1 | 102 | 101% | 98.1 | 98.9 |  |  |
| Cc1c([N+](=O)[O-])cc(N2C(=O)C=CC2=O)cc1[N+](=O)[O-] | 102 | 102% | 99.5 | 100 |  |  |
| Cc1cc(C)c2sc(NNC(=O)c3ccc(S(=O)(=O)N4CCc5ccccc5C4)cc3)nc2c1 | 84.2 | 94.7% | 53.3 | 25.5 |  |  |
| CN(C)S(=O)(=O)c1ccc(-c2csc(N/N=C/c3ccc(O)cc3)n2)cc1 | 99.1 | 101% | 97.4 | 98.8 |  |  |
| CCOc1ccc2c(ccc(/C=C/c3cc(C)c4cccnc4c3O)[n+]2C)c1 | 101 | 99.4% | 98.8 | 98.5 |  |  |
| O=C1C(Cl)=C(Nc2ccccc2)C(=O)c2ccccc21 | 102 | 101% | 96.9 | 99.8 |  |  |
| CCOc1ccc(OCc2cccc(C(=O)O)c2)cc1 | 91.5 | 91.5% | 96.6 | 97.5 |  |  |
| CCN(CCO)c1ccc(N=Nc2cc(C)[nH]n2)cc1 | 95.5 | 98.9% | 99.4 | 98.6 |  |  |
| COc1cc(/C=C2\SC(=Nc3ccccc3OC)NC2=O)ccc1O | -37 | 89.3% [run 2, dose range 1, at 25 µM] | -38.3 | -20.9 |  |  |
| CCC(=O)NC(c1cccs1)c1cc(Cl)c2cccnc2c1O (centres undefined) | 100 | 99.5% | 38.2 | 97.6 |  |  |
| O=C(Nc1nc2cc3c(cc2s1)OCCO3)c1ccco1 | 97.8 | 95.5% | 92.9 | 95.1 |  |  |
| NS(=O)(=O)c1ccc(CCNc2nn3c(-c4ccc(F)c(Cl)c4)cnc3s2)cc1 | 66.9 | 74.3% | 28.6 | 14.8 |  |  |
| COc1ccc(S(=O)(=O)/N=C2\C=C(Nc3ccc(O)cc3)C(=O)c3ccccc32)cc1 | 96.4 | 99.7% | 101 | 97.4 |  |  |
| NC(C(=O)O)C1ON=C(Cl)C1O (centres undefined) | 41.4 | 43.8% | -3.88 | 9.67 | 82.5 | 88.3 |
